Our source for the growth values is PubChem BioAssay (NCI).

Values joined by “and” are separate entries in the source; they are usually repeats but may differ in a detail not shown here. Equal values may be shown once. This is part of a sample that, as a whole, favours compounds with a hit. Of some 83,000 tested, about 20% had one in any assay.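 Interpretation: 100, growth as untreated; towards 0, rising growth inhibition; 0, no net growth; 0 to -100, cell death. Compounds scoring below 10 were considered active.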 More than one record can exist for a structure, and the calls need not agree. Active and inactive are the calls of the source.

The subject of the first experiment is A498 renal. The experiment in a line: NCI-60 one-dose screen, 48 h (100 = growth as untreated, 0 = no growth, -100 = all killed). Particulars: 10 µM unless noted.
In the case of `Oc1ccc2ccccc2c1N=Nc1ccccn1`, the growth was 79.9% (inactive).

On to `OC(c1cc(-c2ccc(C(F)(F)F)cc2)nc(C(F)(F)F)c1)C1CCCCN1` (stereo unspecified), for which the growth is 28% (inactive) and -60.5% (active) and 46.4% (inactive).

Take `C/C(=N/NC(N)=S)c1ccc(C)cc1`: the growth was 94.7% (inactive).

With `N#Cc1c2ccccc2nc2ccccc12`, the growth is 67.1% (inactive).

As to `O=C(c1ccccc1)C(Br)[N+](=O)[O-]` (stereo unspecified), the growth is 101% (inactive).

As for `CC(/C=N/NC(N)=S)Cc1ccc(C(C)C)cc1` (stereo unspecified), the growth is 51% (inactive).

For the compound `Nc1cc(-c2ccccc2)ccc1O`, the growth was 93% (inactive).

On to `Oc1c(C(Nc2ccccc2)c2ccccc2)ccc2cccnc12` (stereo unspecified), for which the growth was 78.7% (inactive).

Turning to `O=C(Cc1nc2cc(Cl)c(Cl)cc2nc1CC(=O)c1cccnc1)c1cccnc1`, the growth was 133% (inactive).

Turning to `COc1cccc2c1C(=O)c1c(O)c3c(c(O)c1C2=O)C[C@@](O)(C(=O)CO)C[C@@H]3OC1CC(OC(C)=O)C(OC(C)=O)C(C)O1` (stereo partly specified), the growth is -19.1% (active).

In the case of `O=[N+]([O-])c1ccc([I+]c2ccccc2)cc1`, the growth is 39.6% (inactive).

For the compound `O=C1C=CC(=O)N1c1ccccc1`, the growth is 105% (inactive).

For the compound `CCCCCCCCCCCCNCCCc1ccccc1`, the growth is 76.5% (inactive).

With `CN=C(N)N/N=C(\C)c1ccc2c(c1)Cc1ccccc1-2`, the growth is -8.05% (active).

For the compound `CCN(CC)CCNc1ccc([N+](=O)[O-])c2sc3ccccc3c(=O)c12`, the growth is 43.7% (inactive).

For the compound `O/N=C1\c2ccccc2-c2ccc(F)cc21`, the growth is 132% (inactive).

Turning to `COc1cc(NC(=O)C2=C(C)NC(C)=C(C(=O)Nc3cc(OC)c(Cl)cc3OC)C2c2cccc([N+](=O)[O-])c2)c(OC)cc1Cl`, the growth was 75.3% (inactive).

For `CCN(CC)CCNC(Cc1ccccc1)c1ccc(OCc2ccccc2)cc1` (stereo unspecified), the growth was 49.8% (inactive).

Take `c1ccc(C2NCCNC2c2ccccc2)cc1` (stereo unspecified): the growth was 80.6% (inactive).

With `COC(=O)Nc1nc2ccc(C3(c4ccc(F)cc4)OCCO3)cc2[nH]1`, the growth is 4.58% (active).

With `O=[N+]([O-])c1ccc(Oc2ccccc2Cl)c([N+](=O)[O-])c1`, the growth is 84.7% (inactive).

Consider `O=C(O)c1ccc2c(c1)C(=O)c1ccccc1C2=O`, for which the growth is 71.8% (inactive).

Take `C=C(C(N)=O)C(N)C(=O)O` (stereo unspecified): the growth is 113% (inactive).

Regarding `CCC[CH2][Sn]1([CH2]CCC)[O]C2C(CO)OC(n3ccc(N)nc3=O)C2[O]1` (stereo unspecified), the growth is -94.5% (active).

For the compound `COc1cc2c(c(OC)c1OC)-c1ccc(NCc3ccccc3)c(=O)cc1[C@@H](NC(C)=O)CC2`, the growth is -17.3% (active).

As to `CCN1CCCC(Nc2cc(C)nc(/N=C(/N)Nc3ccc(Cl)c(Cl)c3)n2)C1` (stereo unspecified), the growth is -49.1% (active).

With `CN=C(N)N/N=C(\c1ccccc1)c1ccc(Br)cc1`, the growth is -19.2% (active).

For the compound `O=C(NOC(=O)c1ccccc1)c1ccccc1`, the growth is 94.6% (inactive).

For the compound `O=[n+]1c2ccccc2n([O-])c2cc(Cl)ccc21`, the growth is 81.6% (inactive).

In the case of `C(=N\Nc1ccc2ccccc2n1)/c1ccccn1`, the growth was 26.7% (inactive).

Regarding `O=C(CCl)N1c2ccccc2Sc2c1ccc1ccccc21`, the growth is 110% (inactive).

Regarding `CC(C)c1ccc(Nc2n[nH]c(=S)s2)cc1`, the growth was 94.6% (inactive).

Another experiment has as its system CCRF-CEM leukemia. Described as above. The settings on record: 10 µM unless noted.
As to `OC(c1cc(-c2ccc(C(F)(F)F)cc2)nc(C(F)(F)F)c1)C1CCCCN1` (stereo unspecified), the growth is 0.247% (active) and -56.8% (active) and 17% (inactive).

`C/C(=N/NC(N)=S)c1ccc(C)cc1`: the growth was 43.3% (inactive).

`N#Cc1c2ccccc2nc2ccccc12`: the growth was 98.2% (inactive).

With `O=C1CSC(=S)N1Cc1cccnc1`, the growth is 12.9% (inactive).

With `O=C(c1ccccc1)C(Br)[N+](=O)[O-]` (stereo unspecified), the growth is 24.8% (inactive).

`CC(/C=N/NC(N)=S)Cc1ccc(C(C)C)cc1` (stereo unspecified): the growth was 65.9% (inactive).

Regarding `Nc1cc(-c2ccccc2)ccc1O`, the growth was 37.2% (inactive).

For the compound `Oc1c(C(Nc2ccccc2)c2ccccc2)ccc2cccnc12` (stereo unspecified), the growth is 17.7% (inactive).

On to `O=C(Cc1nc2cc(Cl)c(Cl)cc2nc1CC(=O)c1cccnc1)c1cccnc1`, for which the growth was 31.4% (inactive).

In the case of `COc1cccc2c1C(=O)c1c(O)c3c(c(O)c1C2=O)C[C@@](O)(C(=O)CO)C[C@@H]3OC1CC(OC(C)=O)C(OC(C)=O)C(C)O1` (stereo partly specified), the growth was -48.6% (active).

Consider `O=[N+]([O-])CC(O)c1ccccc1` (stereo unspecified), for which the growth is 104% (inactive).

`CCCCCCCCCCCCNCCCc1ccccc1`: the growth was 48.9% (inactive).

In the case of `CN=C(N)N/N=C(\C)c1ccc2c(c1)Cc1ccccc1-2`, the growth is -35.2% (active).

Regarding `CCN(CC)CCNc1ccc([N+](=O)[O-])c2sc3ccccc3c(=O)c12`, the growth was 38% (inactive).

On to `O/N=C1\c2ccccc2-c2ccc(F)cc21`, for which the growth was 86.5% (inactive).

In the case of `COc1cc(NC(=O)C2=C(C)NC(C)=C(C(=O)Nc3cc(OC)c(Cl)cc3OC)C2c2cccc([N+](=O)[O-])c2)c(OC)cc1Cl`, the growth is 12.3% (inactive).

For `CCN(CC)CCNC(Cc1ccccc1)c1ccc(OCc2ccccc2)cc1` (stereo unspecified), the growth was 51.4% (inactive).

On to `c1ccc(C2NCCNC2c2ccccc2)cc1` (stereo unspecified), for which the growth was 104% (inactive).

Consider `COC(=O)Nc1nc2ccc(C3(c4ccc(F)cc4)OCCO3)cc2[nH]1`, for which the growth was 5.57% (active).

Consider `O=[N+]([O-])c1ccc(Oc2ccccc2Cl)c([N+](=O)[O-])c1`, for which the growth is 57.8% (inactive).

With `O=C(O)c1ccc2c(c1)C(=O)c1ccccc1C2=O`, the growth was 108% (inactive).

In the case of `CCC[CH2][Sn]1([CH2]CCC)[O]C2C(CO)OC(n3ccc(N)nc3=O)C2[O]1` (stereo unspecified), the growth is -30.7% (active).

Turning to `COc1cc2c(c(OC)c1OC)-c1ccc(NCc3ccccc3)c(=O)cc1[C@@H](NC(C)=O)CC2`, the growth was 10.1% (inactive).

As for `CCN1CCCC(Nc2cc(C)nc(/N=C(/N)Nc3ccc(Cl)c(Cl)c3)n2)C1` (stereo unspecified), the growth was -16.4% (active).

With `CN=C(N)N/N=C(\c1ccccc1)c1ccc(Br)cc1`, the growth was 2.24% (active).

As for `O=C(NOC(=O)c1ccccc1)c1ccccc1`, the growth is 70.6% (inactive).

With `O=[n+]1c2ccccc2n([O-])c2cc(Cl)ccc21`, the growth was -6.38% (active).

For the compound `C(=N\Nc1ccc2ccccc2n1)/c1ccccn1`, the growth is 16.9% (inactive).

Take `O=C(CCl)N1c2ccccc2Sc2c1ccc1ccccc21`: the growth is 6.54% (active).
